Screening results deposited in PubChem by several laboratories.
Shown are actives, neighbours in structure and some others; about 4.8% of the full set was active somewhere.
MPTP inh – mitochondrial permeability transition pore inhibitors, primary screen, biochemical, isolated mouse mitochondria, absorbance | inhibition, % at 10 µM | Ca2+ swelling absorbance, 30 min | 1.4% of 360,000 active | AID 602449, 2012;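 active = inhibition of 50% or more, scaled per plate between neutral and stimulator controls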
Calb FLC – C. albicans growth inhibition with fluconazole, primary screen, CaCi-2 strain, Alamar Blue fluorescence | 0.57% of 300,000 active | C. albicans CaCi-2 (fluconazole-resistant clinical isolate) + fluconazole, 48 h | growth inhibition, % (test concentration not listed);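 active = growth inhibition above about 58% in most replicates, limit read from the data, passing the limit was not always enough; inconclusive = exactly half the replicates above a set limit; inactive = most replicates below a set limit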;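 also: all wells also contain fluconazole at 8 µg/ml as a sub-toxic cotreatment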
Beta cell apopt – inhibitors of cytokine-induced beta cell apoptosis, primary screen, luminescence. INS-1E cytokine-induced death, ATP luminescence, 48 h; percent of positive-control rescue, neutral wells zero. protection from apoptosis, % (concentration not given with the values). 0.8% of 300,000 active. AID 435005, 2010;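 active = Every replicate reaches about 75%, or at least half do and their mean reaches it too, limit read from the data; inconclusive = At least half of replicates reach the limit but their mean does not; inactive = Under half of replicates reach the limit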;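 also: higher means more ATP so stronger rescue from cytokine killing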
Mdm2-MdmX inh – inhibitors of human Mdm2-MdmX association, primary screen, cell-based, luminescence, split luciferase, SaOS-2, uHTS | SaOS-2 split-luciferase Mdm2/MdmX complementation | inhibition, % at 8 µM | 3% of 330,000 active;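 active = inhibition of at least 50% at 8 µM in the primary screen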
CSC inhib – cancer stem cell viability inhibitors, primary screen, luminescence | inhibition, % at 7.5 µM | 1.1% of 300,000 active | cancer stem cell-like cells viability | AID 2717, 2010; in the data active = inhibition above about 75%; inconclusive = no clear call, values can overlap the other calls; tested in HMLE shEcad cells
Mdm2 MdmX conf – Mdm2-MdmX complex disruptors, retested hits, confirmation, luminescence, single concentration; shares compounds with Mdm2-MdmX inh; inhibition, % at 8 µM; 55% of 10,000 active; Mdm2-MdmX binding, luminescent assay; AID 489028, 2010; in the data active = inhibition above about 40%
Full FLuc ctr – full-length luciferase signal inhibition, confirmation, counter-screen for Mdm2/MdmX interaction inhibitor project, cell-based, single concentration, SaOS-2 | shares compounds with Mdm2-MdmX inh | SaOS-2 full-length luciferase counterscreen, luminescence | inhibition, % at 8 µM | 77% of 6,200 active | AID 504607, 2011;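 active = mean inhibition at 8 µM reaching about 37%, which flags the compound as non-specific, limit read from the data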;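 also: p53-null SaOS-2 cells with luciferase driven by a doxycycline-inducible promoter; compound on cells about two nights before reading with doxycycline added after day one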
Hits are given with their value.

What do the screens show for `CCOc1ccc(C)cc1S(=O)(=O)n1cnc2ccccc21`?
MPTP inh: inactive; Calb FLC: inactive; Mdm2-MdmX inh: 52; CSC inhib: inactive; Mdm2 MdmX conf: 61; Full FLuc ctr: 45

What do the screens show for `COc1ccc(NC(C)c2ccccc2)cc1` (configuration not stated)?
MPTP inh: inactive; Calb FLC: inactive

What do the screens show for `Cc1ccccc1C(=O)c1cccn1CC(=O)NCCN1CCN(c2cccc(C)c2C)CC1`?
MPTP inh: inactive; Calb FLC: inactive; Beta cell apopt: inactive; Mdm2-MdmX inh: 79; CSC inhib: inactive; Mdm2 MdmX conf: 48; Full FLuc ctr: 59

How did COc1cccc(/C=N/NC(=O)c2nnn(-c3nonc3N)c2CN(C)c2ccccc2)c1 do in these assays?
MPTP inh: inactive; Calb FLC: inactive; Beta cell apopt: inactive; Mdm2-MdmX inh: inactive; CSC inhib: inactive

What do the screens show for `O=C(CCS(=O)(=O)c1ccc(Br)cc1)NCCC1=CCCCC1`?
MPTP inh: inactive; Calb FLC: inactive; Beta cell apopt: inactive; Mdm2-MdmX inh: inactive; CSC inhib: inactive

What do the screens show for `CCN(CC)c1ccc(NC(=O)CCS(=O)(=O)c2ccc(Br)cc2)c(C)c1`?
MPTP inh: inactive; Calb FLC: inactive; Beta cell apopt: inactive; Mdm2-MdmX inh: inactive; CSC inhib: inactive

What do the screens show for `Cc1ccc(N2CC(C(=O)Nc3cccnc3)CC2=O)cc1C` (configuration not stated)?
MPTP inh: inactive; Calb FLC: inactive; Beta cell apopt: inactive; Mdm2-MdmX inh: inactive; CSC inhib: inactive

What do the screens show for `CS(=O)(=O)c1cnc(-c2ccccc2)nc1Sc1ccc(F)cc1`?
MPTP inh: inactive; Calb FLC: inactive; Mdm2-MdmX inh: inactive

What do the screens show for `Cc1ccc(S(=O)(=O)N2C[C@H]3[C@H]4C(=O)N(C)C(=O)[C@H]4CC(=O)[C@H]3[C@@H]2c2ccccc2F)cc1`?
MPTP inh: inactive

How did CCOc1ccc(NC(=NCc2ccc3c(c2)OCO3)SC2CC(=O)N(c3ccc(OCC)cc3)C2=O)cc1 (configuration not stated) do in these assays?
MPTP inh: inactive; Calb FLC: inactive; Beta cell apopt: inactive; Mdm2-MdmX inh: 66; CSC inhib: inactive; Mdm2 MdmX conf: 63; Full FLuc ctr: 65

What do the screens show for `COc1cc(NC(=O)c2cc3ccccc3cc2OC)ccc1NC(=O)c1cccs1`?
MPTP inh: inactive; Calb FLC: inactive; Beta cell apopt: inactive; Mdm2-MdmX inh: 58; CSC inhib: inactive; Mdm2 MdmX conf: 57; Full FLuc ctr: 90

What do the screens show for `CO/N=C/NC(=O)N1OC[C@@H]2COc3ccc4ccccc4c3[C@@H]21`?
MPTP inh: inactive; Calb FLC: inactive; Beta cell apopt: inactive; Mdm2-MdmX inh: inactive; CSC inhib: inactive

How did NC1=NC[C@H](Cc2ccc(O)cc2)N1CC1CCCCC1 do in these assays?
MPTP inh: inactive; Calb FLC: inactive; Beta cell apopt: inactive; Mdm2-MdmX inh: inactive; CSC inhib: inactive

Results for COc1cc(C2C(C#N)=C(N)Oc3cc4c(cc32)OCO4)cc(OC)c1OC (configuration not stated) ?
MPTP inh: inactive; Calb FLC: inactive; Beta cell apopt: inactive; Mdm2-MdmX inh: 80.7; CSC inhib: inactive; Mdm2 MdmX conf: 67.7; Full FLuc ctr: 126.1

What do the screens show for `O=C(c1ccc(Cl)cc1)N1CCCCC(Sc2nnc(-c3ccc4c(c3)OCO4)o2)C1=O` (configuration not stated)?
MPTP inh: inactive; Calb FLC: inactive; Beta cell apopt: inactive; Mdm2-MdmX inh: 84; CSC inhib: inactive; Mdm2 MdmX conf: 82; Full FLuc ctr: 50

Results for CCOCCOC(=O)c1[nH]c2c(c1C)C(=O)CC(c1cccs1)C2 (configuration not stated) ?
MPTP inh: inactive; Calb FLC: inactive; Beta cell apopt: inactive; Mdm2-MdmX inh: 53.8; CSC inhib: inactive; Mdm2 MdmX conf: 61.4; Full FLuc ctr: 91.6

How did CCCCC(=O)Nc1nc2c(s1)COc1ccccc1-2 do in these assays?
MPTP inh: inactive; Calb FLC: inactive; Beta cell apopt: inactive; Mdm2-MdmX inh: inactive

Results for CC1=NNC(=O)/C1=C\c1cn(-c2ccccc2)nc1-c1cccs1 ?
MPTP inh: inactive; Calb FLC: inactive; Beta cell apopt: 99; Mdm2-MdmX inh: 83; CSC inhib: 81; Mdm2 MdmX conf: 56; Full FLuc ctr: inactive

Results for O=C(CCl)NCCCCCCCCCNC(=O)CCl ?
MPTP inh: inactive; Calb FLC: inactive; Beta cell apopt: inactive; Mdm2-MdmX inh: 64; CSC inhib: inactive; Mdm2 MdmX conf: 42; Full FLuc ctr: 40

How did CC1=C(C(=O)N2CCCCCC2)CC(CC(=O)NCCc2ccccn2)C(=O)N1Cc1ccc(F)cc1 (configuration not stated) do in these assays?
MPTP inh: inactive

What do the screens show for `COc1ccc(/C=C2/SC(=O)N(CCC(=O)Nc3ccccc3)C2=O)cc1OC`?
MPTP inh: inactive; Calb FLC: inactive; Beta cell apopt: inactive; Mdm2-MdmX inh: 75; CSC inhib: inactive; Mdm2 MdmX conf: inactive; Full FLuc ctr: 82

What do the screens show for `CCOC(=O)C1(Cc2ccccc2C(F)(F)F)CCN(C2CCN(C(C)C)CC2)CC1`?
MPTP inh: inactive; Calb FLC: inactive; Beta cell apopt: inactive; Mdm2-MdmX inh: 73.0; CSC inhib: inactive; Mdm2 MdmX conf: 59.1; Full FLuc ctr: 54.4

What do the screens show for `COC(=O)[C@@]12C[C@@H](CC(=O)NCCc3ccccc3OC)C(=O)N(Cc3ccco3)C1=CCC(C)(C)C2`?
MPTP inh: inactive

How did CC(C)(C)c1csc(NNC(=O)c2ccc(Br)cc2)n1 do in these assays?
MPTP inh: inactive; Calb FLC: inactive; Beta cell apopt: inactive; Mdm2-MdmX inh: 64.4; CSC inhib: inactive; Mdm2 MdmX conf: inactive

How did COc1ccc(C(=O)O/N=C(\N)Cc2ccc([N+](=O)[O-])cc2)c(OC)c1 do in these assays?
MPTP inh: inactive; Calb FLC: inactive; Beta cell apopt: inactive; Mdm2-MdmX inh: 86.4; CSC inhib: inactive; Mdm2 MdmX conf: 67.8; Full FLuc ctr: 90.3

How did CN(Cc1ccccc1)C(=O)c1ccc2nc([C@@H]3O[C@H](CO)[C@H](O)[C@H](O)[C@H]3O)[nH]c2c1 do in these assays?
MPTP inh: inactive

How did CC1(C)CCC[C@]2(C)[C@H]3CC(=O)O[C@]3(C)CC[C@@H]12 do in these assays?
MPTP inh: inactive; Calb FLC: inactive; Beta cell apopt: inactive; Mdm2-MdmX inh: inactive; CSC inhib: inactive

How did Cc1ccc(-c2nnc3n2N=C(c2ccccc2)CS3)cc1 do in these assays?
MPTP inh: inactive; Calb FLC: inactive; Beta cell apopt: inactive; Mdm2-MdmX inh: inactive; CSC inhib: inactive
